# Source: PubChem BioAssay
# hgDAF12 agonist: H. glycines DAF-12 receptor agonists, primary screen, cell-based, luminescence, HEK293, GAL4 fusion, UAS-luciferase; Nuclear hormone receptor DAF-12 (Heterodera glycines), GAL4 fusion; HEK293 GAL4-hgDAF12 UAS-luciferase reporter, agonist luminescence; normalized to butyrate control; activation, % at 6.8 µM; actives 1.8% (n = 370,000); AID 687014, 2013;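 active means activation above a cutoff set at the mean of all screened compounds plus 3 SD, cut at about 10% in these data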;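 further: 0% = DMSO wells and 100% = sodium butyrate wells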
# ssDAF12 agonist: S. stercoralis DAF-12 nuclear receptor activators, primary screen, cell-based, luminescence, HEK293, GRIP1 co-expression, lit1-tk-luc. Nuclear hormone receptor DAF-12 (Strongyloides stercoralis). activation, % at 6.8 µM. HEK293 ssDAF-12/GRIP1 lit1-tk-luc reporter; % of 3 µM dafachronic acid response. actives 1% (n = 370,000);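 active means activation above the mean over all tested compounds plus 3 SD, cut at about 0.9% in these data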;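 further: 0% = DMSO-only wells and 100% = 3 µM delta7-dafachronic acid wells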
# hcDAF-12 act: H. contortus DAF-12 nuclear receptor activators, primary screen, cell-based, luminescence, HEK293, lit1-tk-luc reporter; HEK293 hcDAF-12 lit1-tk-luc reporter; 0% DMSO, 100% Δ7-dafachronic acid; actives 1.4% (n = 370,000); activation, % at 6.8 µM; AID 652067, 2013;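 active means activation above the mean of all tested compounds plus 3 SD, cut at about 5.5% in these data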;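 further: 100% = response to 3 µM Δ7-dafachronic acid high control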
# DAX1 inh-1: DAX1 (NR0B1) inhibitors on StAR promoter, primary screen, cell-based, luminescence, SF-1 (NR5A1), full-length DAX-1; HEK293T StAR-luciferase reporter, SF-1/DAX-1 repression relief; inhibition, % at 6.8 µM; actives 1.1% (n = 370,000);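 active means inhibition above the mean over all tested compounds plus 3 SD, cut at about 3.6% in these data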;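 further: 0% = DAX-1 cells with DMSO and 100% = cells lacking DAX-1 with DMSO; higher inhibition means more luminescence from relief of DAX-1 repression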
# DAX1 inh-2: DAX1 (NR0B1) inhibitors, primary screen, cell-based, HEK293, Gal4-DAX1, luciferase luminescence. inhibition, % at 6.75 µM. actives 0.99% (n = 340,000). HEK293 Gal4-DAX1 luciferase reporter;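 active means inhibition above the mean over all tested compounds plus 3 SD, cut at about 4.2% in these data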;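 further: 0% = DAX1-transfected cells with DMSO and 100% = empty-vector control cells with DMSO; inhibition shows as a rise in luminescence from relieved DAX1 repression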
# Rev-erbA mod: modulators of Rev-erb alpha DNA binding, primary screen, biochemical, FITC-DNA, fluorescence polarization, uHTS; Nuclear receptor subfamily 1 group D member 1 (Homo sapiens), P20393; Rev-erbα–FITC-DNA binding, 90 min; activity, % at 10 µM; actives 0.79% (n = 370,000); AID 1259318, 2017;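 active means activity above about 14%, limit read from the data; passing the limit was not always enough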;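 further: 0% = DMSO wells with 35 nM protein and 100% = DMSO wells with 750 nM protein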
# Target sequence (P20393 whole entry, looked up): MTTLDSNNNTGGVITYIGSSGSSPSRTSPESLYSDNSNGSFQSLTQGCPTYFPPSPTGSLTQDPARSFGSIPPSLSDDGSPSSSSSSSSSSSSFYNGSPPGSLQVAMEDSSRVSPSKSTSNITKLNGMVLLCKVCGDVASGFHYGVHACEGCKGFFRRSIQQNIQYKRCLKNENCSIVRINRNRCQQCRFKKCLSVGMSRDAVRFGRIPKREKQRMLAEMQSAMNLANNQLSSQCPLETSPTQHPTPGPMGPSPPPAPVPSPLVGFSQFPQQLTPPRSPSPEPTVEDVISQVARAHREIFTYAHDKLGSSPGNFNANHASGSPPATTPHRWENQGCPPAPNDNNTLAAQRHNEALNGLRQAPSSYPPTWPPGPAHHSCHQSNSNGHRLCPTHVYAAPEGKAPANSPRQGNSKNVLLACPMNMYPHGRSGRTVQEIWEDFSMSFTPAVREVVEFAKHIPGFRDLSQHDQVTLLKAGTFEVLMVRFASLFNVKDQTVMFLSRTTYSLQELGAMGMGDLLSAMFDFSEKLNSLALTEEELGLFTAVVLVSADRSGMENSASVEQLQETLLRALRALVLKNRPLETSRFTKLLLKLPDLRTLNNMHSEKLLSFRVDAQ
# Numbers without * were called inactive; x = not tested or not shown. Most compounds without a hit are left out; they make up all but 4.8% or so of the library.
SMILES,hgDAF12 agonist,ssDAF12 agonist,hcDAF-12 act,DAX1 inh-1,DAX1 inh-2,Rev-erbA mod
O=Cc1cnc(N2CCCCC2)s1,1.2,0.0,-1.1,0.8,7.1*,2.8
CC(=O)N(C)C[C@@H]1OCc2ccccc2-c2c(n(C)c3ccccc23)C(=O)N([C@@H](C)CO)C[C@@H]1C,-2.8,-0.9,-0.1,-0.7,x,-1.2
CN(C)S(=O)(=O)c1cccc(C(=O)N2CCN(C(=O)C3CCCO3)CC2)c1 (stereo unspecified),-0.8,-0.6,-0.3,3.8*,1.6,-3.0
Cc1onc(-c2ccccc2)c1C(=O)Nc1cccc(C#N)c1,10.7*,-1.5,2.0,-1.5,1.6,-3.2
CC(=O)Nc1ccc(-c2cc(-c3ccccc3)nc(-c3ccccc3)n2)cc1,0.1,-1.4,2.2,0.0,0.3,13.2
Cc1ccc2nc(/C(C#N)=C/c3ccccc3C(=O)O)[nH]c2c1,4.9,1.0*,4.4,0.0,8.4*,-0.3
Oc1ccccc1-c1cc(C(F)(F)C(F)F)nc(-c2ccccc2)n1,4.4,-1.2,-2.2,0.4,1.6,3.9
CCc1ccccc1NC(=O)CSc1nc2ccccc2nc1N1CCOCC1,-0.3,-0.2,2.0,-1.0,0.1,14.6
CC#CCc1cc2ccccc2c(=O)o1,2.7,-0.8,-0.2,1.4,4.6*,-1.8
c1cncc(-c2csc(-c3cccnc3)n2)c1,6.3,-0.9,0.7,-0.6,4.7*,1.6
O=C(COC(=O)C1COc2ccccc2O1)Nc1cccc(Cl)c1 (stereo unspecified),0.0,-0.7,1.7,-0.1,0.3,2.1
Cc1cc(C2=NNC(=NC3CCCCC3)SC2)c(C)n1-c1c(C)n(C)n(-c2ccccc2)c1=O,-1.4,-1.7,0.6,-0.7,-0.3,-0.6
Cc1nc(Nc2ccccc2)c2oc3ccc(Cl)cc3c2n1,3.9,-0.8,-0.1,0.3,-0.1,16.4
O=S1(=O)c2c(NCc3ccco3)cccc2Oc2ccccc2CN1Cc1cn(Cc2ccccc2C(F)(F)F)nn1,-1.7,-1.5,-3.6,-1.0,x,-3.3
NC(=O)CSc1nnc(-c2cccs2)n1Cc1ccco1,-0.6,-1.8,-0.5,0.0,5.5*,-4.5
Cc1ccc(C(=O)NCCSC(C)(C)C)cc1,10.8*,0.4,4.6,4.0*,2.2,2.6
COc1ccc(CCNC(=O)C/C(C)=N/NC(=O)c2cnccn2)cc1,4.9,-0.9,2.5,4.2*,0.8,-3.4
Cc1ccc(-c2nc3cc(C)c(Br)c(C)n3c2Cc2ccsc2)cc1,9.0,1.5*,5.3,3.7*,x,1.1
O=C(Nc1ccc2c(c1)OCCO2)c1cccc(C(=O)Nc2ccc3c(c2)OCCO3)c1,1.3,-1.1,2.9,-0.3,-0.9,0.2
COc1ccc(-n2c(SCC(=O)NC3CCCCCC3)nnc2-c2ccncc2)cc1,0.9,-0.8,-1.2,-0.5,x,-3.6
Nc1ccccc1C(=O)NNc1c2ccccc2nc2ccccc12,6.2,-0.4,6.4*,0.1,2.2,3.8
Cc1cccn2c(CN(C)C3CCOC3)c(C(=O)N3CCCCC3)nc12 (stereo unspecified),-1.4,-0.8,0.7,0.3,4.3*,5.6
C[C@@H]1CN([C@@H](C)CO)C(=O)CCCn2cc(nn2)CO[C@H]1CN(C)C(=O)Nc1cccc(C(F)(F)F)c1,-2.8,-0.3,-1.3,-0.8,x,-4.3
CC(=O)Nc1cccc(-c2csc(NCc3ccccc3)n2)c1,-0.1,-1.2,0.0,0.0,2.7,-4.2
N[C@@H](CS)C(=O)O,x,x,x,x,x,-0.1
SMILES,hgDAF12 agonist,ssDAF12 agonist,hcDAF-12 act,DAX1 inh-1,DAX1 inh-2,Rev-erbA mod
CC1(C)Cc2c(sc3[nH]c(=S)n(Cc4ccccc4)c(=O)c23)CO1,-0.8,-1.2,0.5,-0.3,-0.1,x
Nc1ccc(Nc2nc(-c3cccs3)cs2)cc1,4.2,-1.3,1.6,0.2,0.9,3.0
COc1cccc(CN(C)C(=O)Cc2c[nH]c3ccccc23)c1,7.2,0.8,6.1*,0.8,-0.4,6.7
Cc1cc([N+](=O)[O-])nn1CCCC(=O)NC1CCCCC1,-0.4,-1.7,-1.1,0.0,8.3*,-3.7
COc1cccc(C(=O)Nc2cccc(-c3ccc4nncn4n3)c2)c1OC,-2.9,-1.6,-2.1,-0.5,1.0,-1.2
CSc1ccc(-c2csc(N3CCC(C(N)=O)CC3)n2)cc1,8.0,-0.7,-0.1,x,x,-3.4
O=C(Nc1cccc(O)c1)c1cc(-c2ccco2)on1,11.1*,-1.3,1.0,0.8,1.2,2.5
COC(=O)c1cc(S(=O)(=O)NCc2ccccc2OC)cn1C,-1.9,-1.3,0.5,-0.2,1.1,-5.0
O=C(Nc1ccc2ccccc2c1)OC1CCS(=O)(=O)C1 (stereo unspecified),6.5,2.1*,3.8,2.7,x,6.1
COc1ccc(N=Nc2nc3cc(Br)c(Br)cc3n2C)c(OC)c1,0.2,1.6*,0.9,0.1,-0.6,1.2
CC(C)[C@H](NC(=O)c1cc2cc(Cl)ccc2n1C)C(=O)N[C@@H](C(=O)O)c1ccccc1,-0.4,-0.6,0.7,0.4,-1.4,-1.9
c1ccc(-c2ccc3nnnn3n2)cc1,0.3,-1.8,-0.9,1.0,-0.2,8.3
Clc1ccc(-c2nnc(CCc3ccccc3)o2)c(Cl)c1,7.8,-0.5,5.8*,2.0,2.5,x
O=c1[nH]c2c(s1)C=Nc1ccccc1N2,8.4,0.0,6.2*,2.8,0.8,-0.7
Clc1ccc(-c2nc3ccc(Cl)cn3c2Cc2ccsc2)cc1,11.1*,-0.6,1.1,3.8*,x,-3.7
O=c1cc(CN(Cc2ccccc2)Cc2ccccc2)c2c(ccc3ccccc32)o1,1.1,1.8*,2.8,1.0,x,9.2
O=C1CCC[C@@H]2Cc3nc4cc5c(cc4cc3[C@@H]3CCN1[C@H]23)OCO5,4.7,-1.1,0.4,0.0,6.1*,-5.7
COc1ccc(-c2csc(Nc3ccc(Oc4ccccc4)cc3)n2)cc1,-1.6,-1.5,-1.6,-2.6,x,1.8
CC(C)(C)OC(=O)n1ccc2ccc(-c3ccc4cc[nH]c4c3)cc21,10.2,-1.0,-2.5,0.1,x,3.0
